Only some compounds are listed: those with a hit (about 1.2% of all), similar ones and a draw of the others.
RAD52 inh: RAD52 (human) annealing inhibition; P43351; 0.46% of 360,000 active; inhibition, % at 18.7 µM; recombinant RAD52 DNA annealing, FRET fluorescence;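 active = every replicate showing at least 50% inhibition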
Target sequence (P43351 whole entry, looked up): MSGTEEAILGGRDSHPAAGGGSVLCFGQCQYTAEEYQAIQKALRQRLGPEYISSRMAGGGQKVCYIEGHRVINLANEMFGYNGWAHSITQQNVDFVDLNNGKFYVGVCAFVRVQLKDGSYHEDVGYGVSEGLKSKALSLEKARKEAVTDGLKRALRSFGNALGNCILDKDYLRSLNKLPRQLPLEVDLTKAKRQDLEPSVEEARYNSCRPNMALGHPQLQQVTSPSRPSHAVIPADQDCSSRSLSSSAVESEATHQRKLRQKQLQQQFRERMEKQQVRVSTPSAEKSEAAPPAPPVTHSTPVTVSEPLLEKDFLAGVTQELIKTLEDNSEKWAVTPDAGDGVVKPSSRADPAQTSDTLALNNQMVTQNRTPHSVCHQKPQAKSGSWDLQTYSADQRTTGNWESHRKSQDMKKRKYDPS
CASP6 VEID inh: blocks human caspase-6 cleavage activity. inhibition, % at 12.5 µM. 0.53% of 350,000 active. purified caspase-6, Z-VEID-R110 cleavage fluorescence;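 active = mean inhibition across replicates at least about 35%, with every replicate also reaching that limit, limit read from the data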;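 note: 0% = median of neutral control wells and 100% = no fluorescence left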
N-glyco inh: N-linked glycosylation inhibition | D54 ERlucT glycosylation luciferase reporter, 24 h; percent of 100 nM tunicamycin response | reporter increase, % at 12.5 µM | 0.23% of 360,000 active | AID 588692;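 active = mean luciferase reporter signal, scaled so untreated is 0 and the glycosylation-blocking control 100, at or above a set limit in every replicate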;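 note: luciferase carries N-glycosylation sites so blocking glycosylation raises the light; 0% = median of neutral control wells and 100% = median of 100 nM tunicamycin wells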
RAD54 inh: inhibitors of human RAD54 branch migration | RAD54 Holliday junction branch migration, FAM/BHQ fluorescence | inhibition, % at 10.4 µM | 0.14% of 360,000 active | Q92698;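 active = mean normalized replicate activity at least 40 and at least half of replicates scoring 40 or more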;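 note: 0% = median of neutral control wells and 100% = median of positive control wells; inhibitors cause a drop in the FAM fluorescence signal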
NSD2 inh: NSD2 (human) methyltransferase inhibition. O96028. NSD2 peptide methylation, AlphaScreen, 120 min. inhibition, % at 12.5 µM. 0.54% of 310,000 active; in the data active = inhibition above about 50%
* marks the source's active call; other numbers are inactive results; i = inactive; . = not tested or not shown; + = active, no number; ! = not active in a repeat.

SMILES | RAD52 inh | CASP6 VEID inh | N-glyco inh | RAD54 inh | NSD2 inh
COc1cc(/C=C(\C(=O)O)c2ccc(S(=O)(=O)N3CCCC3)s2)cc(OC)c1 | -18 | 41* | 2 | -1 | 4
CCC(=O)N(C)C[C@H]1Oc2ncc(C#CCc3ccccc3)cc2C(=O)N([C@@H](C)CO)C[C@H]1C | -15 | 2 | . | . | .
O=C1Nc2cc(C(=O)NCCN3CCCCCC3)ccc2S/C1=C\c1ccccc1 | -25 | 99* | -12 | -6 | 31
COc1cccc(NC(=O)N2CC3(C2)[C@H](c2ccccc2)[C@H](CO)N3C(=O)C2CCC2)c1 | . | -1 | . | . | .
O=C(N[C@@H]1CC[C@@H](CCNC(=O)C2CCC2)O[C@@H]1CO)c1ccccn1 | -1 | 0 | . | 1 | .
O=C(O)c1cccc2c1C(=O)c1ccc(-c3ccc(OC(F)(F)F)cc3)cc1S2(=O)=O | -19 | 6 | 2 | 10 | .
Cn1c(SCC(=O)c2cc(Cl)c(Cl)s2)nnc1-c1ccco1 | -38 | 52* | 7 | -4 | -4
OCC(CO)(CO)N=Cc1c(O)ccc2ccccc12 | . | . | 7 | -6 | 4
CC(C)=NNc1cc([N+](=O)[O-])cc2c1C(=O)N(C)S2=O (stereo not given) | -92 | 40* | 2 | . | 10
C[C@@H]1CN([C@@H](C)CO)C(=O)c2cc(NC(=O)Nc3ccccc3)ccc2O[C@@H](C)CCCCO[C@@H]1CN(C)C | -3 | 0 | . | 7 | .
C[C@H](CO)N1C[C@H](C)[C@@H](CN(C)C(=O)Nc2ccc3c(c2)OCO3)OCCCC[C@H](C)Oc2ccc(NC(=O)Nc3ccccc3)cc2C1=O | 2 | -3 | . | -8 | .
CC(=Cc1ccccc1)C=C1SC(=S)N(CCCC(=O)Nc2ccc(C(=O)O)cc2)C1=O | -53 | 41* | -1 | -3 | .
CC(C)N=C(N)N=C(N)Nc1ccc(Cl)cc1 | -10 | 1 | 0 | 7 | .
COc1ccc(S(=O)(=O)N2CCN(CC(=O)c3ccc(O)c(O)c3)CC2)cc1 | -25 | . | -5 | -6 | +
C[C@@H]1CN([C@@H](C)CO)C(=O)Cc2cc(NS(=O)(=O)c3cn(C)cn3)ccc2O[C@@H]1CN(C)S(=O)(=O)c1ccc(F)cc1 | 23 | -2 | . | . | .
CO[C@@H]1CN(C)C(=O)c2cc(NC(=O)C3CC3)ccc2OC[C@@H](C)N(C(=O)c2ccccc2)C[C@H]1C | -9 | 3 | . | -2 | .
Clc1ccc(C2=Nn3c(nnc3-c3n[nH]c4c3CCC4)SC2)cc1Cl | . | . | 81* | 0 | -2
O=C(CCN1C(=O)/C(=C\c2ccccc2)SC1=S)N1CCCCC1 | -2 | 1 | 56* | 10 | 1
Cc1cc(C(=O)Nc2cccc3c2O[C@H](CN(C)S(=O)(=O)c2ccc(F)cc2)[C@@H](C)CN([C@@H](C)CO)C3=O)n(C)n1 | -1 | -1 | . | 3 | .
C[C@H](CO)N1C[C@H](C)[C@@H](CN(C)S(=O)(=O)c2ccccc2F)Oc2ncc(C#Cc3cccnc3)cc2C1=O | -5 | 36*! | 10 | 3 | .
CC(=O)c1ccc(NC(=O)[C@@H]2CCCN2C(=O)OC(C)(C)C)cc1 | -8 | 56* | 2 | 0 | -5
CC(=O)N1CCc2c(sc(NC(=O)c3ccc([N+](=O)[O-])o3)c2C#N)C1 | -6 | 38* | -22 | -12 | .
Cc1ccc(S(=O)(=O)NC[C@@H]2CC[C@H]3[C@H](CN3Cc3ccccc3C(=O)O)O2)cc1 | 8 | 1 | . | . | .
C[C@@H]1CN([C@H](C)CO)C(=O)c2cccc(NS(=O)(=O)c3cccs3)c2O[C@@H]1CN(C)Cc1ccncc1 | -26 | -2 | . | 0 | .
Cc1ccc(-n2cccc2/C=C2/C(=N)N3C(=NC2=O)SN=C3S(C)(=O)=O)cc1 | . | . | 4 | . | .
SMILES | RAD52 inh | CASP6 VEID inh | N-glyco inh | RAD54 inh | NSD2 inh
C=C(C)C(=O)Nc1cccc(C2=NOC3(C2)C[C@@H](C(N)=O)N(C(=O)/C(C)=C/C)C3)c1 (stereo not given in full) | -8 | 63* | 1 | 9 | .
Cc1ccc(S(=O)(=O)Cc2ccc(C(=O)O)o2)cc1 | -36 | 52* | 2 | 5 | 40
NC(=O)c1ccc(N=Cc2ccc([N+](=O)[O-])s2)cc1 | -10 | 2 | 44* | . | 27
C[C@@]12C(=O)Nc3ccc(F)cc3C(=O)N1[C@H]1c3cc(Cl)ccc3OC[C@@H]1[C@@H]2c1ccccc1 | -44 | 2 | 28* | -12 | .
CCCCn1c(NC(=O)CC)c(C#N)c2nc3ccccc3nc21 | . | . | . | 0 | -4
Cc1c2c(cc3c1[nH]c1ccccc13)C=NCC2 | 9 | -20 | 7 | 58* | 4

High-throughput results from PubChem BioAssay.
